Assay outcomes (PubChem)
Shown are actives, neighbours in structure and some others; about 3% of the full set was active somewhere.
Nrf2 activator: Nrf2 pathway activation; Potency, µM (titrated, usually from 46.1 µM), actives largely listed as activators; AREc32 ARE-luciferase reporter (MCF7-derived line), luminescence, 24 h; actives 0.31% (n = 410,000); also: nearly all actives have a fitted effect of over 65% in size
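Steps: seed AREc32_Fluc cells (1000/well, 5% FBS OPTI-MEM); incubate overnight at 37 deg C; add 23 nL compound; incubate 24 hr; add Steady-Glo; hold 30 min RT; read luminescence.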
Nrf2 block: Nrf2 pathway inhibition | A549 ARE-Fluc reporter, luciferase luminescence, 18-24 h | Potency, µM (highest dose often 46 µM), hits mostly inhibitors | actives 2.1% (n = 360,000) | AID 504444; also: nearly all actives have a fitted effect of over 60% in size
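Quantitative HTS in A549 cells stably bearing an antioxidant response element-firefly luciferase construct. Inhibition of Nrf2-driven transcription was scored by luminescence after 18-24 h of compound exposure at 37 °C.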
A549 viability: kills or reduces viability of A549 cells in Nrf2 counter-screen | A549 ARE-Fluc cells, CellTiter-Fluor viability, 18-24 h | Potency, µM (titrated, usually from 46 µM), usual class: inhibitors | actives 0.16% (n = 390,000) | AID 504648
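A549 ARE-Fluc cells in 5% FBS OPTI-MEM, 5000 cells/well, rested 2 h then exposed to compounds in concentration-response for 18-24 h at 37 °C. Viability by CellTiter-Fluor fluorescence (Ex 405/Em 525) after 30 min; luciferase luminescence (BugLite, 15 min, RT) read afterwards.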
TrxR1 substrate: rat thioredoxin reductase 1 substrate activity | actives 0.01% (n = 390,000) | AID 588456 | Potency, µM (doses to about 114 µM) | purified TrxR1 substrate turnover, NADPH consumption readout | O89049; also: nearly all actives have a fitted effect of over 50% in size
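Rat TrxR1, dispensed at 90 nM, was prereduced with 400 uM NADPH (final) for 5 min at ~22 deg C, then incubated with compound 15 min before 400 uM selenite. A first-read NADPH fluorescence drop versus no-compound background flagged substrates.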
GALK inh: galactokinase (human) inhibition | P51570 | Purified GALK, Kinase-Glo residual ATP luminescence | Potency, µM (top dose mostly 57.5 µM), most hits filed as inhibitors | actives 0.007% (n = 270,000)
Target sequence (P51570 whole entry, looked up): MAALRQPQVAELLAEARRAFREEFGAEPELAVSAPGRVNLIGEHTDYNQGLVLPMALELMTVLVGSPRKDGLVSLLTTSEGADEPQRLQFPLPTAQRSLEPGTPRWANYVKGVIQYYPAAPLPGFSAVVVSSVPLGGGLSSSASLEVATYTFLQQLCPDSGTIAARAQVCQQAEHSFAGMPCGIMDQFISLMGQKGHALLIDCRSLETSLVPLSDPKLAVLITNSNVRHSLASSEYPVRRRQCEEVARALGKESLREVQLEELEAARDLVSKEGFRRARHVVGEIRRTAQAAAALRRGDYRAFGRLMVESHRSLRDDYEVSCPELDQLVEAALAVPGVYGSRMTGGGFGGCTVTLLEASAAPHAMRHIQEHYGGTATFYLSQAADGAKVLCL
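5 nM enzyme, 35 uM ATP, 100 uM galactose, 20 mM HEPES pH8.0, 5 mM MgCl2; 1 h RT; residual ATP by Kinase-Glo Plus luminescence, qHTS format.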
TrxR1 inh: blocks rat thioredoxin reductase 1; O89049; recombinant rTrxR1, NADPH fluorescence consumption, selenite substrate; Potency, µM (highest dose often 114 µM), actives largely listed as inhibitors; actives 1% (n = 390,000); also: nearly all actives have a fitted effect of over 65% in size
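Rat TrxR1 (90 nM in the dispensed reagent) was pre-reduced with 400 uM NADPH for 5 min at room temperature, then incubated with compound for 15 min. After 400 uM selenite was added, NADPH fluorescence (Ex 340/Em 450 nm) was followed for 8 min.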
Large screens that a line does not name were inactive. Calls follow the shape of the dose curve; as a rule, active = well fitted curve in the direction sought with a large enough effect; inconclusive = small, poorly fitted or top-dose-only effect, or another doubt; inactive = no such curve, though single readings can be large; an effect the other way counts as inactive or inconclusive.

CCCCCCCCCCOC(=O)Cn1c(COc2ccc(OC)cc2)[n+](C)c2ccccc21	Nrf2 block 21µM, A549 viability inconclusive
CC[C@]12c3[nH]c4ccc(Cl)cc4c3CCN1C(=O)[C@@H](CC(=O)NCCN1CCOCC1)C[C@@H]2C(=O)N1CCN(C(=O)c2ccco2)CC1	none (no result: GALK inh)
CCOC(=O)/C=C/C(=O)OCC(=O)N1CCN(C(=O)c2ccco2)CC1	Nrf2 activator inconclusive, TrxR1 inh 50.1µM
CC(=O)Nc1ccccc1OC1=N[S+](=O)([O-])c2ccccc21	none (no result: Nrf2 activator, TrxR1 substrate, GALK inh, TrxR1 inh)
Cc1ccc(C(c2cc(Cl)c3cccnc3c2O)N2CCN(C)CC2)cc1 (stereo not given)	Nrf2 block inconclusive, TrxR1 inh 4.47µM
COc1ccc([N+](=O)[O-])cc1NCc1ccco1	Nrf2 activator 11µM, Nrf2 block inconclusive
Cc1ccc(NC(=O)CN2C(=O)c3ccccc3C2=O)c(C)c1	none (no result: GALK inh)
CCn1cc(C(=O)NCCCOC(C)C)c(=O)c2cc(S(=O)(=O)N(C)C3CCCCC3)ccc21	Nrf2 block inconclusive (no result: GALK inh)
O=[N+]([O-])c1c(NCCO)cc(N2CCCCC2)c2nonc12	A549 viability inconclusive
COc1ccc(NS(=O)(=O)c2ccc(C)c(C(=O)NC3CCN(Cc4ccccc4)CC3)c2)cc1	Nrf2 block 13µM
O=C(c1cc(COc2cccc(C(F)(F)F)c2)on1)N1CCC(c2ccccc2)CC1	Nrf2 block 13µM
O=C(NC1CCCCC1)N1CCN(c2ccc([N+](=O)[O-])cc2)CC1	Nrf2 block 23µM
COc1ccccc1C(C[N+](=O)[O-])c1c(N)n(C)c(=O)n(C)c1=O (stereo not given)	Nrf2 activator inconclusive, Nrf2 block 12µM, A549 viability inconclusive, TrxR1 inh inconclusive (no result: GALK inh)
Cc1cc(NC(=O)c2ccc(Cl)c(Cl)c2)ccc1-c1cc2ccccc2oc1=O	none (no result: GALK inh)
O=C(NC(=S)Nc1cccc2cc(O)ccc12)c1ccco1	TrxR1 inh 79.4µM
CCc1ccc([C@@H]2CC=C(C(=O)O)[C@H](c3ccc(C(C)(C)C)cc3)N2S(=O)(=O)c2ccc(C)cc2)cc1	Nrf2 block 21µM, A549 viability inconclusive (no result: GALK inh)
CC(=O)Nc1ccc(NC(=O)COC(=O)/C(=C/c2ccccc2)n2nnnc2C)cc1	Nrf2 activator inconclusive, Nrf2 block inconclusive, TrxR1 inh 70.8µM
COCc1c(C(=O)OC/C(O)=C(\C#N)c2nc3ccccc3[nH]2)oc2ccccc12	none
O=C(NC1=C(NC2CCS(=O)(=O)C2)C(=O)c2ccccc2C1=O)c1ccccc1 (stereo not given)	TrxR1 substrate 32µM, TrxR1 inh 50µM
Nc1c(C(=O)CSc2ncccn2)c(=O)[nH]c(=O)n1C1CC1	none (no result: GALK inh)
COc1cccc(OCc2cc(C(=O)NC(C)c3cnn(C)c3C)no2)c1 (stereo not given)	none
COc1cc(/C=N/NC(=O)c2cc(-c3ccccc3)sc2N)cc(OC)c1OC	Nrf2 block 16µM
Cc1cc(Br)ccc1NC(=O)COC(=O)c1ccccc1OCC(=O)N(C)C	none (no result: Nrf2 activator, Nrf2 block, A549 viability, GALK inh)
O=C(NC(=S)Nc1cccc2c(O)cccc12)c1ccco1	none
Cc1cccc(NC(=O)NC2COc3ccccc3C2)c1C (stereo not given)	none (no result: Nrf2 block, GALK inh)
CC(/C=N/NC(=O)Cc1cccn1C)=C\c1ccccc1	TrxR1 inh 50.1µM
N#C/C(=C\c1ccccc1[N+](=O)[O-])c1nc(C2CC2)cs1	Nrf2 activator 10µM, Nrf2 block inconclusive
Cc1cccc(C)c1NC(=O)CNC(=O)c1ccc(S(=O)(=O)NCc2ccco2)cc1	TrxR1 inh 28.2µM (no result: GALK inh)
CC(C)C(=O)Nc1ccc(COc2ccccc2CN(Cc2ccccc2)C(=O)OC(C)(C)C)cc1	Nrf2 block inconclusive (no result: GALK inh)
Cn1c(N)c(C(=O)CCl)c(=O)n(Cc2ccccc2)c1=O	TrxR1 inh 13µM (no result: GALK inh)
O=C(Nc1ccc(N2CCN(c3ccc(C(F)(F)F)cn3)CC2)nc1)c1cccs1	Nrf2 block inconclusive
COc1ccc(S(=O)(=O)N2CCC(C(=O)Nc3ccc4c(c3)OCCO4)CC2)cc1OC	Nrf2 block 21µM
COc1ccc(C(=O)Nc2cccc(-c3nc4ncccc4o3)c2C)cc1OC	Nrf2 block 18.4µM, A549 viability inconclusive
CC(=O)c1ccc(OCc2cc(C(=O)N3CC[C@@H]4CCCC[C@H]4C3)no2)cc1	Nrf2 block inconclusive, TrxR1 inh 25µM
